Laboratory results taken from PubChem BioAssay AID430 (Sanford-Burnham Center for Chemical Genomics, 2006).
In all, about 63,000 compounds went through this assay and about 1,100 (1.7%) were called active. Cut-off read from the data, not from the text of the source: active = cytotoxicity above about 50%; inactive = the rest. Shown is part of a subset that was picked to be rich in actives. Measured potencies and affinities stand elsewhere.

test: HPDE-C7 pancreatic duct cell viability loss – fluorescence, HTS (AID 430); conditions: HPDE-C7 pancreatic duct cells viability, at 10 µM, active compounds read high;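 note: cells exposed to compound for 48 hours before viability readout; 0% = vehicle and 100% = reference cytotoxic drug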

Q: With `CCC(O)c1cc2c(cc1NC(=O)c1ccc(C)cc1)OCCO2` (centres undefined) as the molecule, how does the cytotoxicity read?
A: The cytotoxicity was -1.6% (inactive).

Q: For `Cc1cc(=O)oc2cc(OCC(=O)N3CCc4ccccc4C3)ccc12`, which cytotoxicity is on record?
A: The cytotoxicity was -25.1% (inactive).

Q: For `CCOC(=O)c1c(C)oc2ccc(NS(=O)(=O)c3ccc4c5c(cccc35)C(=O)N4)cc12`, which cytotoxicity is on record?
A: The cytotoxicity was 64.4% (active).

Q: Which cytotoxicity does the source give for `O=C(N1CCN(c2ccccn2)CC1)N1c2ccccc2Sc2ccccc21` here?
A: The cytotoxicity was 66.7% (active).

Q: With `CN(C(=O)c1cccc(C#N)c1)c1nnc(-c2ccccn2)s1` as the molecule, how does the cytotoxicity read?
A: The cytotoxicity was -2% (inactive).

Q: With `CC(C)CCn1nc(C(=O)OC(C)C(=O)NC(N)=O)c2ccccc2c1=O` (centres undefined) as the molecule, how does the cytotoxicity read?
A: The cytotoxicity was -13.9% (inactive).

Q: Which cytotoxicity does the source give for `CCOc1ccc(N(CC(N)=O)S(=O)(=O)c2ccc(F)cc2)cc1` here?
A: Its cytotoxicity is -0.6% (inactive).

Q: With `CCN(CC)CCOc1nc(C)nc2c1oc1ccccc12` as the molecule, how does the cytotoxicity read?
A: Its cytotoxicity is -0.5% (inactive).

Q: Which cytotoxicity does the source give for `C=CCn1c(SCc2csc(C)n2)nc2sc3c(c2c1=O)CCCCC3` here?
A: Its cytotoxicity is 4.7% (inactive).

Q: For `CCn1c(CSc2nccn2C)nc2cc(C(=O)O)ccc21`, which cytotoxicity is on record?
A: The cytotoxicity was 2.6% (inactive).

Q: With `COc1ccccc1NC(=O)N(Cc1ccco1)Cc1cc2cc(C)cc(C)c2[nH]c1=O` as the molecule, how does the cytotoxicity read?
A: Its cytotoxicity is 59.5% (active).

Q: Which cytotoxicity does the source give for `Cc1cc(C)c2nc(C(F)(F)F)nc(N3CCN(C(=O)c4ccco4)CC3)c2c1` here?
A: The cytotoxicity was 3.3% (inactive).

Q: Which cytotoxicity does the source give for `CCOC(=O)c1sc(NC(=O)CSc2nc3c(cc2C#N)CCCCCC3)c(C#N)c1C` here?
A: The cytotoxicity was 79.6% (active).

Q: With `c1ccc(Nc2nc(N3CCOCC3)nc(N3CCOCC3)n2)cc1` as the molecule, how does the cytotoxicity read?
A: Its cytotoxicity is 3.2% (inactive).

Q: With `Cc1nc2c(c(=O)n1CCC1=CCCCC1)c1nc3ccccc3nc1n2/N=C/c1ccco1` as the molecule, how does the cytotoxicity read?
A: The cytotoxicity was 63.7% (active).

Q: Which cytotoxicity does the source give for `COc1ccc(S(=O)(=O)C(C#N)c2nc3ccccc3nc2N2CCCCC2)cc1` (centres undefined) here?
A: Its cytotoxicity is -10.2% (inactive).

Q: For `O=C(c1cc(-c2cccs2)on1)N1CCN(c2ccc(F)cc2)CC1`, which cytotoxicity is on record?
A: Its cytotoxicity is 11.3% (inactive).

Q: For `O=C(Nc1ccccn1)c1cccnc1`, which cytotoxicity is on record?
A: The cytotoxicity was 0.9% (inactive).

Q: With `COc1cccc(Oc2cncnc2-c2ccc(OC)cc2O)c1` as the molecule, how does the cytotoxicity read?
A: The cytotoxicity was 20.3% (inactive).

Q: Which cytotoxicity does the source give for `O=C1CC(=O)N(Cc2cccs2)C(=O)N1` here?
A: The cytotoxicity was -15.3% (inactive).

Q: With `Cc1ccccc1N=C1NC(=O)CS1` as the molecule, how does the cytotoxicity read?
A: Its cytotoxicity is -24.1% (inactive).

Q: With `Cc1ccc2c(c1)-c1ccccc1S(=O)(=O)N2` as the molecule, how does the cytotoxicity read?
A: Its cytotoxicity is 10.1% (inactive).

Q: With `Cc1ccc2[nH]c3c(c2c1)CCc1cn[nH]c1-3` as the molecule, how does the cytotoxicity read?
A: Its cytotoxicity is 43.6% (inactive).

Q: For `CCOc1cccc(/C(O)=C2/C(=O)C(=O)N(CCOC)C2c2ccc(C)o2)c1` (centres undefined), which cytotoxicity is on record?
A: Its cytotoxicity is -8% (inactive).

Q: For `CCOC(=O)c1sc(NC(=O)CSc2nnnn2-c2ccccc2)nc1C`, which cytotoxicity is on record?
A: The cytotoxicity was -4.9% (inactive).

Q: For `Cc1ccc(-c2noc(COc3ccccc3C)n2)cc1`, which cytotoxicity is on record?
A: Its cytotoxicity is -19.6% (inactive).

Q: For `C=CCn1c(SC(CCO)C(=O)NCc2ccco2)nc2sc3c(c2c1=O)CCC3` (centres undefined), which cytotoxicity is on record?
A: Its cytotoxicity is 6.3% (inactive).

Q: Which cytotoxicity does the source give for `O=C(COC(=O)C1c2ccccc2Oc2ccccc21)NC1CCS(=O)(=O)C1` (centres undefined) here?
A: Its cytotoxicity is -3.2% (inactive).

Q: Which cytotoxicity does the source give for `c1ccc(CSc2nnc3c(n2)OC(c2ccco2)Nc2ccccc2-3)cc1` (centres undefined) here?
A: The cytotoxicity was -3.6% (inactive).

Q: For `COc1ccc(C)cc1NC(=O)C1CCCN(S(=O)(=O)c2cnc[nH]2)C1` (centres undefined), which cytotoxicity is on record?
A: The cytotoxicity was 11.5% (inactive).

Q: For `O=c1[nH]c2ccc(Cl)cc2c(-c2ccccc2)c1N1CCOCC1`, which cytotoxicity is on record?
A: The cytotoxicity was 0.9% (inactive).

Q: Which cytotoxicity does the source give for `CC1(C)Cc2c(C#N)c(SCC(=O)c3ccccc3)nc(N3CCOCC3)c2CO1` here?
A: Its cytotoxicity is -5.6% (inactive).

Q: For `c1ccc(N(c2ccccc2)c2nc(N3CCOCC3)nc(N3CCOCC3)n2)cc1`, which cytotoxicity is on record?
A: Its cytotoxicity is 4.8% (inactive).

Q: With `CC(=O)c1cc(-c2ccccc2)n(CCC(=O)NCc2cccs2)c1C` as the molecule, how does the cytotoxicity read?
A: The cytotoxicity was -24% (inactive).

Q: With `COc1cc(-c2nnc(COc3ccc4cc(Br)ccc4c3)o2)cc(OC)c1OC` as the molecule, how does the cytotoxicity read?
A: Its cytotoxicity is 78.6% (active).

Q: With `O=C(NC1CCCCC1)c1ccc(Cn2cc(Br)cn2)o1` as the molecule, how does the cytotoxicity read?
A: The cytotoxicity was -6.8% (inactive).

Q: With `COc1ccc(CCNC(=O)c2cc3ccccn3n2)c(OC)c1OC` as the molecule, how does the cytotoxicity read?
A: Its cytotoxicity is -7% (inactive).

Q: With `CC(=O)Nc1ccc(S(=O)(=O)N2CCC(c3nc4ccccc4[nH]3)CC2)cc1` as the molecule, how does the cytotoxicity read?
A: Its cytotoxicity is 6.7% (inactive).

Q: For `Cc1cc(NC(=O)CCCS(=O)(=O)c2nc(-c3cccs3)cc(C(F)(F)F)n2)no1`, which cytotoxicity is on record?
A: The cytotoxicity was 3.6% (inactive).

Q: Which cytotoxicity does the source give for `Nc1c(C(=O)NC2CCCC2)c2nc3ccccc3nc2n1N` here?
A: Its cytotoxicity is 11.6% (inactive).

Q: For `COC(=O)c1ccc(N2C(=O)CC(NCc3ccccc3)C2=O)cc1` (centres undefined), which cytotoxicity is on record?
A: Its cytotoxicity is -3% (inactive).

Q: For `N#CCSc1nnc(COc2cccc3ccccc23)n1-c1ccccc1`, which cytotoxicity is on record?
A: The cytotoxicity was 37.6% (inactive).

Q: With `COC(=O)c1[nH]c2cc(OC)ccc2c1NC(=O)CCN1CCN(Cc2ccc3c(c2)OCO3)CC1` as the molecule, how does the cytotoxicity read?
A: The cytotoxicity was -20.7% (inactive).

Q: Which cytotoxicity does the source give for `c1ccc(-c2nnc3sc(-c4csc5c4CCCC5)nn23)cc1` here?
A: The cytotoxicity was 75% (active).

Q: For `O=C(c1ccc2c(c1)OCO2)N1CCCc2ccccc21`, which cytotoxicity is on record?
A: The cytotoxicity was -12.5% (inactive).

Q: For `O=C(c1ccc(COc2ccccc2Cl)o1)N1CCN(Cc2ccc3c(c2)OCO3)CC1`, which cytotoxicity is on record?
A: Its cytotoxicity is 87.5% (active).

Q: With `O=C(O)C1CC(=O)N(c2ccc(F)cc2)C1` (centres undefined) as the molecule, how does the cytotoxicity read?
A: Its cytotoxicity is -16.5% (inactive).

Q: With `Cc1ccccc1OCC(=O)Nc1ccc(N2CCN(S(C)(=O)=O)CC2)cc1` as the molecule, how does the cytotoxicity read?
A: Its cytotoxicity is -2% (inactive).

Q: For `CCOC(=O)c1c(CN2CCCCC2C)oc2ccc(OC)cc12` (centres undefined), which cytotoxicity is on record?
A: Its cytotoxicity is 3.6% (inactive).

Q: Which cytotoxicity does the source give for `O=C(c1cc(-c2cccs2)on1)N1CCOCC1` here?
A: Its cytotoxicity is -1.4% (inactive).

Q: For `CCN(CC)c1ccc2cc(C(=O)Nc3ccccn3)c(=O)oc2c1`, which cytotoxicity is on record?
A: Its cytotoxicity is 9.8% (inactive).

Q: For `CCOC(=O)C1=C(C)NC(C)=C(C(=O)OCC)C1C(=O)OCC(=O)N1CCC(C)CC1`, which cytotoxicity is on record?
A: The cytotoxicity was 0% (inactive).

Q: For `CCCSc1nc(C)cc(=O)[nH]1`, which cytotoxicity is on record?
A: The cytotoxicity was 1.4% (inactive).

Q: Which cytotoxicity does the source give for `CCOC(=O)CS(=O)(=O)c1nc(-c2ccccc2)cc(C(F)(F)F)n1` here?
A: The cytotoxicity was 27.1% (inactive).

Q: With `Clc1ccc(-n2ncc3c(NCc4ccco4)ncnc32)cc1` as the molecule, how does the cytotoxicity read?
A: The cytotoxicity was 17.4% (inactive).

Q: For `Cc1nc(-c2ccccc2)cc(N2CCCC2)n1`, which cytotoxicity is on record?
A: Its cytotoxicity is -14.7% (inactive).

Q: With `COc1ccc(Cc2nc(-c3cccs3)no2)cc1OC` as the molecule, how does the cytotoxicity read?
A: The cytotoxicity was 5.9% (inactive).

Q: For `O=C(Nc1nc2ccccc2[nH]1)c1ccc(F)cc1`, which cytotoxicity is on record?
A: The cytotoxicity was -12.8% (inactive).

Q: With `Cc1nn(CCCNC(=O)C2CCCO2)cc1Br` (centres undefined) as the molecule, how does the cytotoxicity read?
A: The cytotoxicity was -8.3% (inactive).

Q: Which cytotoxicity does the source give for `CCc1cc(C(=O)Cc2nc3ccccc3[nH]2)c(O)cc1O` here?
A: Its cytotoxicity is 9.1% (inactive).

Q: For `O=C(NCC1CCCO1)C1CC(=O)N(c2ccc(F)c(Cl)c2)C1` (centres undefined), which cytotoxicity is on record?
A: The cytotoxicity was 3.4% (inactive).

Q: For `O=C1OCCN1CCN(CN1C(=O)CCC1=O)CN1C(=O)CCC1=O`, which cytotoxicity is on record?
A: Its cytotoxicity is 5.9% (inactive).

Q: For `CCOC(=O)C1CCN(C(=O)CSc2n[nH]c(=O)[nH]c2=O)CC1`, which cytotoxicity is on record?
A: Its cytotoxicity is 9.8% (inactive).

Q: With `Cc1noc(C)c1COC(=O)c1ccc2c(c1)OCO2` as the molecule, how does the cytotoxicity read?
A: Its cytotoxicity is -8.9% (inactive).
